Screening data from PubChem BioAssay.
Hits are enriched below; roughly 1.5% of the tested compounds scored in any of these assays.
BCLXL inh: inhibitors of human Bcl-xL | Q07817 | GST-Bcl-xL / FITC-Bim BH3 peptide fluorescence polarization | inhibition, % at 10.9 µM | actives 0.7% (n = 320,000);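 active means inhibition above the mean of all tested compounds plus 3 SD, cutoff set per campaign, cut at about 30% in these data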;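 further: 0% = DMSO wells and 100% = unlabeled Bim-BH3 peptide competitor; inhibitors lower millipolarization by displacing the labeled peptide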
IDE inh: cellular human IDE inhibition; P14735; HEK cells, FAbetaB cleavage, fluorescence polarization; inhibition, % at 5.59 µM; actives 0.41% (n = 320,000);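 active means percent inhibition above the average of all tested compounds plus 3 SD, set per screening campaign, cut at about 16% in these data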;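 further: IDE supplied by intact live HEK cells; FP after avidin binding of uncleaved biotin substrate so inhibition keeps polarization high; 0% = DMSO wells and 100% = 60 µM reference IDE inhibitor Ii1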
IDE cell activ: activators of human insulin-degrading enzyme in cells | actives 0.073% (n = 340,000) | P14735 | HEK cells, FAbeta-B cleavage, fluorescence polarization; 0% vehicle, 100% cell-free pure enzyme wells | activation, % at 5.96 µM;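 active means activation above the mean of all tested compounds plus 3 SD, set per screening campaign, cut at about 17% in these data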
MCL1-BIM inh: disrupts human MCL1 binding to BIM-BH3 peptide; Q07820; GST-MCL1 / FITC-Bim-BH3 fluorescence polarization; inhibition, % at 10.9 µM; actives 0.68% (n = 320,000); AID 2057;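 active means inhibition above the mean inhibition of all tested compounds plus 3 SD, set per campaign, cut at about 40% in these data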;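 further: 0% = DMSO wells and 100% = unlabeled Bim-BH3 peptide control; higher means more loss of mP so more displacement of Bim peptide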
MEX-5 binding: C. elegans MEX-5 TCR-2 RNA binding activity. Q9XUB2. MEX-5/FITC-TCR2 RNA binding, fluorescence polarization; hits give low values. activity score (negative = inhibition of binding), % at 10 µM. actives 0.38% (n = 300,000);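 active means inhibition past about -25% in most replicates, and total fluorescence under double the plate's negative control median, limit read from the data; inconclusive means replicates evenly split on the limit, or fluorescence at least double controls; inactive means too little inhibition in most replicates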;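 further: 0% = DMSO and -100% = 5 µM competing unlabeled TCR2 RNA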
Target sequence (Q9XUB2 whole entry, looked up): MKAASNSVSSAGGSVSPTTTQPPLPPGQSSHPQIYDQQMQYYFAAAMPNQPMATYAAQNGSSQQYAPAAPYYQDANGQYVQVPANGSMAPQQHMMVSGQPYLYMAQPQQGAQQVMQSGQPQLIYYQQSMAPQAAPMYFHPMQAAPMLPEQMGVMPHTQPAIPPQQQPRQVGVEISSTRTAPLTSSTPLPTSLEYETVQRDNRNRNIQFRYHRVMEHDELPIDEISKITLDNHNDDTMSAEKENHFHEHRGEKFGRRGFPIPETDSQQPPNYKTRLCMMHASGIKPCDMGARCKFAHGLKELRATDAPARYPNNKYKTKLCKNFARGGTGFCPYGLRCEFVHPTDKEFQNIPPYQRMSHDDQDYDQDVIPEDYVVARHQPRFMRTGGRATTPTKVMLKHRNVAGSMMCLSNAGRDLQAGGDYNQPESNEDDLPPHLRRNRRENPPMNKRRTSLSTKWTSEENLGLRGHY
GLD-1 TGE inh: GLD-1-TGE RNA interaction inhibition (C. elegans). Q17339. purified GLD-1 + fluorescein TGE RNA, fluorescence polarization. inhibition, % at 5.96 µM. actives 0.44% (n = 320,000);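 active means percent inhibition above a per-plate cutoff, the plate mean of test compounds plus 3 SD, cut at about 30% in these data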;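 further: 0% = DMSO wells with GLD-1 and probe and 100% = wells lacking GLD-1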
BCLXL inh confirm: Bcl-xL (human) inhibition, MCL1 counter-screen confirmation. shares compounds with MCL1-BIM inh. GST-Bcl-xL / FITC-Bim BH3 peptide FP binding. inhibition, % at 10.9 µM. actives 54% (n = 1,700). AID 2166;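 active means inhibition above a cutoff equal to the mean inhibition of all tested compounds plus 3 SD, cut at about 30% in these data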;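 further: 0% = DMSO wells and 100% = unlabeled Bim BH3 control peptide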
MCL1 inh confirm: confirmation of human MCL1 and BIM-BH3 interaction inhibitors. shares compounds with MCL1-BIM inh. GST-MCL1 / FITC-Bim-BH3 fluorescence polarization. inhibition, % at 10.9 µM. actives 61% (n = 1,700). AID 2168;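 active means inhibition above the average of all tested compounds plus 3 SD, cut at about 40% in these data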;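 further: 0% = DMSO wells and 100% = unlabeled Bim-BH3 control peptide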
* hit, by the source's call; ? = inconclusive; · = no result shown; + = active, no number.

SMILES	BCLXL inh	IDE inh	IDE cell activ	MCL1-BIM inh	MEX-5 binding	GLD-1 TGE inh	BCLXL inh confirm	MCL1 inh confirm
CC1CCCCN1CCNC(=O)c1ccc2c(c1)N(Cc1ccccc1F)C(=O)c1ccccc1S2=O (stereo not given)	4	9	4	2	-1	-1	·	·
O=C(Cc1cnn(-c2ccccc2)c1)c1ccc(O)c(O)c1O	16	7	-6	64*	-15	2	14	40
COc1ccc(-c2nc(CS(=O)CC(=O)N3CCOCC3)c(C)o2)cc1OC (stereo not given)	-4	-2	5	1	·	0	·	·
Cc1nc2ccccn2c1C(=O)N/N=C/c1ccc([N+](=O)[O-])o1	23	-2	4	41*	0	6	24	54*
COc1ccc(NC(=O)CSc2nnc(CC(=O)Nc3ccc(F)cc3)n2C)cc1	2	-4	4	1	-1	0	·	·
Cc1ccc(-n2c(SCC(=O)N3Cc4ccccc4CC3C(=O)O)nnc2-c2cccnc2)c(C)c1 (stereo not given)	0	1	2	-16	0	-8	·	·
CCOc1ccc(-c2nnn(CC(=O)NCc3ccccc3)n2)cc1	9	1	3	5	-2	-3	·	·
COc1ccc(/C(N)=N/O)c(OC)c1	2	5	3	-6	1	2	·	·
CCOC(=O)N1CCN(C(=O)C(=O)NN)CC1	2	4	7	-3	-2	-4	·	·
CCN(CC)S(=O)(=O)c1cc(NC(=O)CN2CCN(c3ccccn3)CC2)ccc1C	-4	-1	-3	-3	-1	5	·	·
CC(=O)c1c(Cl)nc2cccc3c2c1-c1ccccc1C3=O	54*	1	4	59*	-8	27	40*	37
CC(C)(C)c1cc(CCC(=O)NCC2CCCO2)cc(C(C)(C)C)c1O (stereo not given)	4	-1	4	-1	-6	4	·	·
CCCn1c(=NC(=O)c2ccncc2)c(C#N)cc2c(=O)n3cccc(C)c3nc21	·	·	4	·	·	·	·	·
CCOC(=O)C1=C(CSc2nc3c(cc2C#N)CN(C)CC3)OC(N)=C(C#N)C1c1ccccc1 (stereo not given)	68*	3	-4	85*	-6	27	16	8
CN(C)S(=O)(=O)c1ccc2c(c1)C(=O)c1cc(S(=O)(=O)N(C)C)ccc1CC2	0	4	1	1	·	10	·	·
O=C1N=C(N2C=CC(=C3C=CNC=C3)C=C2)/C(=C/N=NC(=O)c2ccccc2O)S1	99*	5	-2	115*	-46*	81*	84*	114*
O=C1/C(=C/c2ccco2)Oc2c1ccc(O)c2CN1CCCCC1	79*	-1	-2	128*	?	34*	132*	148*
COC1CCCN(Cc2c(C(=O)N3CCN(C4CCCCC4)CC3)nc3ccccn23)C1 (stereo not given)	61*	5	2	70*	-13	35*	40*	42*
O=c1[nH]c(-[n+]2ccc3ccccc3c2)c(/C=N/N=C(\[O-])c2ccccc2)s1	93*	-4	-1	99*	-8	137*	22	34
CCc1ccc(/C=N/NC(=O)c2nnn(-c3nonc3N)c2C(C)C)cc1	-2	2	-3	6	2	4	·	·
NC(=S)N/N=C/c1ccccc1O	9	-1	2	15	-3	-2	·	·
Cc1ccc(/C=C2/NC(=O)N(Cc3ccc(Br)cc3)C2=O)o1	21	10	-14	46*	-4	25	-2	21
Cc1c(C(=O)c2ccc(Cl)cc2[N+](=O)[O-])c2ccccn2c1CCC#N	3	8	3	5	1	19	·	·
O=C1C=C(NNC(=O)c2cccnc2)CC(c2ccco2)C1 (stereo not given)	49*	-2	1	54*	-15	120*	13	14
C=CCn1c(=O)/c(=C/c2cc(OC)c(OC)c(OC)c2)s/c1=C(/C#N)c1nc2ccccc2n1C	112*	2	9	123*	?	1	145*	169*
SMILES	BCLXL inh	IDE inh	IDE cell activ	MCL1-BIM inh	MEX-5 binding	GLD-1 TGE inh	BCLXL inh confirm	MCL1 inh confirm
CN1CCN(C(c2ccc(Cl)cc2)c2cc(Cl)c3cccnc3c2O)CC1 (stereo not given)	18	-14	10	43*	-11	8	36*	95*
CC(C)c1ccc(N2CC(C)(C)C2=O)cc1	-4	4	4	-5	0	-4	·	·
Cc1csc(CN(C)C(=O)C2CCC(=O)N(CCN(C)C)C2)n1 (stereo not given)	1	7	1	3	0	2	·	·
Cc1ccc(N2C(=O)c3cccc4c(N5CCN(C)CC5)ccc(c34)C2=O)c2cccnc12	+	0	·	+	-58*	137*	+	+
Cc1cccn2c(=O)c(C=C(C#N)C#N)c(N3CCN(c4ccccc4)CC3)nc12	·	·	1	·	0	·	·	·
CCOC(=O)C1CCCN(C(=O)C2c3ccccc3Oc3ccccc32)C1 (stereo not given)	+	-3	0	+	-7	189*	42*	55*
CCN(CC)c1ccc2cc(NC(=O)CCC(=O)O)c(=O)oc2c1	103*	2	-2	113*	-68*	75*	106*	118*
Cc1ccc(C)c(NC(=O)CN(C)C(=O)c2cccc(-n3cccc3)c2)c1	9	-3	5	46*	-1	3	10	64*
CCC(C(=O)OCC(=O)N1CCN(S(=O)(=O)c2ccc(C)cc2C)CC1)c1ccccc1 (stereo not given)	-5	1	1	-1	·	2	·	·
CC(=O)c1ccc(C(=O)N2CCCC(N3CCN(c4ccc(F)cc4)CC3)C2)s1 (stereo not given)	-1	3	3	5	3	3	·	·
CCn1cc(C(=O)NCCCOC)c(=O)c2cc(S(=O)(=O)N3CCC(C)CC3)ccc21	4	-3	1	-1	2	-3	·	·
COc1ccc(C2CC(=O)C(C=NCCCO)=C(O)C2)cc1 (stereo not given)	64*	-3	1	80*	-27*	22	61*	85*
CCn1c(SCC(=O)c2ccc(O)c(O)c2)nnc1-c1ccccc1OC	10	-3	3	45*	-7	-6	14	41*
CCOC(=O)c1cccc(NC(=O)c2c(NCc3ccccc3)[nH]c(=O)[nH]c2=O)c1	4	2	5	7	-1	1	·	·
CC1CCCCN1C(=O)Cn1nnc(-c2cccnc2)n1 (stereo not given)	85*	1	6	91*	-16	74*	73*	110*
O=Cc1c(N2CCC3(CC2)OCCO3)nc2ccccn2c1=O	2	15	2	9	0	6	·	·
NS(=O)(=O)c1ccc(NC(=O)c2ccc(S(=O)(=O)N3CCCCCC3)cc2)cc1	·	8	2	·	·	1	·	·
O=C(COC(=O)c1ccc(Cl)cc1O)NCCN1C(=O)CSC1=O	-11	3	2	-6	1	3	·	·
CC1=C(C#N)C(=O)OC(C)(C)C1	86*	-1	8	100*	-47*	63*	35*	50*
